# Some structures have more than one record in an assay (separate samples or runs), and their calls can disagree. The source made the active and inactive calls. Rule for the calls: active = hit-call score of the fitted dose curve at least 0.9, where 1 is the maximum; inactive = score below 0.9.
# How the values were obtained:
# Details in all cases: mRNA level, 48 h; actives raise or lower the signal
# [1] = read-out: MYC, MYC (gene 4609); assay: LTEA_HepaRG_MYC: Life Technologies and Expression Analysis (LTEA) Assay for MYC using HepaRG (AID 2283518)
# How it was run: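 Expression changes were scored by TaqMan qRT-PCR with ACTB, GAPDH and POLR2A normalization. Cultures in serum-free induction medium received duplicate 8-point concentration series, highest 100 uM, for 48 h; DMSO (0.5%) served as baseline.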
# [2] = read-out: matrix metalloproteinase-3 (MMP3), MMP3 (gene 4314); assay: LTEA_HepaRG_MMP3: Life Technologies and Expression Analysis (LTEA) Assay for matrix metalloproteinase-3 (MMP3) using HepaRG (AID 2283519)
# How it was run: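 qRT-PCR read-out of MMP3 mRNA (normalised to three housekeeping genes) in HepaRG liver cells after 48 h chemical exposure; 8-point half-log series, top 100 uM, 0.5% DMSO vehicle. Bidirectional curve fitting against DMSO baseline.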
# [3] = read-out: Protein phosphatase 2A (PPP2R4), PTPA (gene 5524); assay: LTEA_HepaRG_PPP2R4: Life Technologies and Expression Analysis (LTEA) Assay for Protein phosphatase 2A (PPP2R4) using HepaRG (AID 2283522)
# How it was run: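 Expression was quantified by Fluidigm qRT-PCR normalised to three housekeeping genes after 48 h treatment. Human HepaRG cells received an 8-point series from 100 µM downward by half-logs, in duplicate with 0.5% DMSO vehicle and 1 mM phenobarbital as induction control.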
# [4] = read-out: Phosphatase and tensin (PTEN), PTEN (gene 5728); assay: LTEA_HepaRG_PTEN: Life Technologies and Expression Analysis (LTEA) Assay for Phosphatase and tensin (PTEN) using HepaRG (AID 2283523)
# How it was run: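 HepaRG, 48 h exposure, 8-pt half-log series from 100 uM top, 0.5% DMSO vehicle, duplicates. Readout: Fluidigm qRT-PCR of PTEN transcript; housekeeping normalization (ACTB, GAPDH, POLR2A). Gain or loss fitted relative to DMSO baseline.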
# [5] = read-out: solute carrier (SLC22A1), SLC22A1 (gene 6580); assay: LTEA_HepaRG_SLC22A1: Life Technologies and Expression Analysis (LTEA) Assay for solute carrier (SLC22A1) using HepaRG (AID 2283524);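 for AC50: differentiated human HepaRG liver cells in serum-free induction medium; TaqMan qRT-PCR normalized to ACTB GAPDH and POLR2A housekeeping genes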
# How it was run: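 qRT-PCR readout (TaqMan, Fluidigm arrays) of SLC22A1 transcript, normalized to three housekeeping genes; bidirectional curve fit relative to 0.5% DMSO vehicle. Differentiated human HepaRG cells, 48 h chemical exposure, top concentration 100 uM, half-log steps, eight points.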
# [6] = read-out: NAD(P)H dehydrogenase [quinone] 1 (NQO1), NQO1 (gene 1728); assay: LTEA_HepaRG_NQO1: Life Technologies and Expression Analysis (LTEA) Assay for NAD(P)H dehydrogenase [quinone] 1 (NQO1) using HepaRG (AID 2283526)
# How it was run: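 NQO1 transcript induction or loss measured by TaqMan qRT-PCR, referenced to three housekeeping genes and fitted bidirectionally against 0.5% DMSO. HepaRG cultures exposed 48 h, duplicate, eight-point half-log series, top 100 uM.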
# [7] = read-out: matrix metalloproteinase-10 (MMP10), MMP10 (gene 4319); assay: LTEA_HepaRG_MMP10: Life Technologies and Expression Analysis (LTEA) Assay for matrix metalloproteinase-10 (MMP10) using HepaRG (AID 2283517)
# How it was run: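 Transcript levels come from Fluidigm qRT-PCR normalized to three housekeeping genes, with curves fitted bidirectionally against 0.5% DMSO. Human HepaRG cells were dosed for 48 hours at concentrations up to 100 uM.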
# [8] = read-out: Paternally Expressed 10 (PEG10), PEG10 (gene 23089); assay: LTEA_HepaRG_PEG10: Life Technologies and Expression Analysis (LTEA) Assay for Paternally Expressed 10 (PEG10) using HepaRG (AID 2283520);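 for AC50: differentiated HepaRG human liver cells in serum-free induction medium with 0.5% DMSO; PEG10 transcript by qRT-PCR normalised to ACTB GAPDH and POLR2A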
# How it was run: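 PEG10 transcript measured by Fluidigm qRT-PCR, normalized to three housekeeping genes, in HepaRG cells treated 48 h (highest 100 uM, half-log steps, 0.5% DMSO vehicle). Cells plated 48 h before switching to serum-free induction medium.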
# [9] = read-out: Nuclear factor NF-kappa-B p105 subunit (Homo sapiens) (UniProt P19838); assay: LTEA_HepaRG_NFKB1: Life Technologies and Expression Analysis (LTEA) Assay for Nuclear Factor Kappa B Subunit 1 (NFKB1) using HepaRG (AID 2283521);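 note: differentiated human HepaRG liver cells in serum-free induction medium; TaqMan qRT-PCR transcript normalised to ACTB GAPDH and POLR2A housekeeping genes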
# How it was run: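 NFKB1 transcript was measured by TaqMan qRT-PCR on Fluidigm arrays, normalised to three housekeeping genes and fitted in both directions against 0.5% DMSO. HepaRG cells were dosed in duplicate for 48 h in serum-free induction medium, eight half-log steps from 100 uM.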
# [10] = read-out: Pyruvate Dehydrogenase Kinase 4 (PDK4), PDK4 (gene 5166); assay: LTEA_HepaRG_PDK4: Life Technologies and Expression Analysis (LTEA) Assay for Pyruvate Dehydrogenase Kinase 4 (PDK4) using HepaRG (AID 2283525)
# How it was run: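 HepaRG (human liver line), 48 h chemical exposure, 8-pt half-log CRC top 100 uM, 0.5% DMSO vehicle, duplicates. Readout: TaqMan qRT-PCR of PDK4 mRNA, housekeeping-normalized; gain/loss fit relative to DMSO baseline.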
# Sequence of Nuclear factor NF-kappa-B p105 subunit (Homo sapiens) (P19838 whole entry, looked up): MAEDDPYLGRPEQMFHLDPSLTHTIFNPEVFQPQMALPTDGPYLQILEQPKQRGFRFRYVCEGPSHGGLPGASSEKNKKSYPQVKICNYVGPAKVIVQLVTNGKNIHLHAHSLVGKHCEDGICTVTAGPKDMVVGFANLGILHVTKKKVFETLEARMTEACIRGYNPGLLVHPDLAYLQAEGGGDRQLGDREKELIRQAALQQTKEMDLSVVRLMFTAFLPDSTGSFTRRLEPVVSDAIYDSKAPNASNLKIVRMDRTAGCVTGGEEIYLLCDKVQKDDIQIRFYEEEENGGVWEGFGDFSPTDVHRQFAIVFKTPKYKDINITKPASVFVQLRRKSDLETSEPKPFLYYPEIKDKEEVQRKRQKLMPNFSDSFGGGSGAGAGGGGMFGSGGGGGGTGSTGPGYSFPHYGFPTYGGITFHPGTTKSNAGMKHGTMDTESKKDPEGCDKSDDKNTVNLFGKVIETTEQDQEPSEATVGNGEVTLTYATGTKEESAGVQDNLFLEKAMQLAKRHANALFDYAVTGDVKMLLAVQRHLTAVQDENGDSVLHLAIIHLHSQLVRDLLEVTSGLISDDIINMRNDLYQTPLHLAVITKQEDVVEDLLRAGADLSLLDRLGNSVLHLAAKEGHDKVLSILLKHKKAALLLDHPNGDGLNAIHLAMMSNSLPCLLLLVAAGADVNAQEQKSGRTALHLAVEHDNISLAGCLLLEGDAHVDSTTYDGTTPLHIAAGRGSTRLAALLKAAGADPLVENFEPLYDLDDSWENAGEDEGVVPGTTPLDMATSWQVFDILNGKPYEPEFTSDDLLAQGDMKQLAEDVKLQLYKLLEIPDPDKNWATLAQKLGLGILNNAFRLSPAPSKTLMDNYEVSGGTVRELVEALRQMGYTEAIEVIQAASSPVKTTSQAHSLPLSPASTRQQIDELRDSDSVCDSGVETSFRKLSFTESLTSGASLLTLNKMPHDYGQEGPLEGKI
structure (smiles),measurement,setting,value
CN(C)[C@@H]1C(=O)C(C(N)=O)=C(O)[C@@]2(O)C(=O)C3=C(O)c4c(O)cccc4[C@@](C)(O)[C@H]3[C@H](O)[C@@H]12,outcome,[1],inactive
same,AC50,[2],5.76 µM (active)
same,outcome,[2],inactive
same,outcome,[3],inactive
same,outcome,[4],inactive
same,outcome,[5],inactive
same,outcome,[6],inactive
CCC(=NOC/C=C/Cl)C1=C(O)CC(C2CCOCC2)CC1=O (stereo not given),outcome,[7],inactive
same,outcome,[2],inactive
same,outcome,[8],inactive
same,outcome,[9],inactive
same,outcome,[3],inactive
same,outcome,[4],inactive
same,outcome,[5],inactive
same,outcome,[6],inactive
COP(=O)(OC)C(O)C(Cl)(Cl)Cl (stereo not given),outcome,[2],inactive
same,outcome,[9],inactive
same,outcome,[3],inactive
same,outcome,[4],inactive
same,outcome,[5],inactive
same,outcome,[6],inactive
COc1cc(OC)nc(Sc2cccc(Cl)c2C(=O)O)n1,outcome,[1],inactive
same,outcome,[2],inactive
same,outcome,[9],inactive
same,outcome,[3],inactive
same,outcome,[4],inactive
same,outcome,[5],inactive
same,outcome,[6],inactive
COc1cccc(C(=O)NN(C(=O)c2cc(C)cc(C)c2)C(C)(C)C)c1C,outcome,[2],inactive
same,outcome,[9],inactive
same,outcome,[3],inactive
same,outcome,[4],inactive
same,outcome,[6],inactive
CNc1cnn(-c2cccc(C(F)(F)F)c2)c(=O)c1Cl,outcome,[2],inactive
same,AC50,[8],32 µM (active)
same,outcome,[9],inactive
same,outcome,[3],inactive
same,outcome,[4],inactive
same,AC50,[5],50 µM (active)
same,outcome,[10],inactive
same,outcome,[6],inactive
CC(C)N(C(=O)SCC(Cl)=C(Cl)Cl)C(C)C,outcome,[2],inactive
same,outcome,[8],inactive
same,outcome,[3],inactive
same,outcome,[4],inactive
same,outcome,[5],inactive
same,outcome,[6],inactive
CCOP(=O)(NC(C)C)Oc1ccc(SC)c(C)c1 (stereo not given),outcome,[1],inactive
same,outcome,[2],inactive
same,AC50,[8],50 µM (active)
same,outcome,[9],inactive
same,outcome,[3],inactive
same,outcome,[4],inactive
same,outcome,[5],inactive
same,outcome,[6],inactive
CSc1nnc(C(C)(C)C)c(=O)n1N,outcome,[2],inactive
same,outcome,[9],inactive
same,outcome,[3],inactive
same,outcome,[4],inactive
same,outcome,[5],inactive
same,outcome,[6],inactive
CNC(=O)ON=C(C)SC,outcome,[1],inactive
same,outcome,[2],inactive
same,outcome,[9],inactive
same,outcome,[3],inactive
same,outcome,[4],inactive
same,outcome,[5],inactive
same,outcome,[10],inactive
same,outcome,[6],inactive
CNC(=O)ON=C(SC)C(=O)N(C)C,outcome,[1],inactive
same,outcome,[2],inactive
same,outcome,[9],inactive
same,outcome,[3],inactive
same,outcome,[4],inactive
same,outcome,[5],inactive
same,outcome,[6],inactive
CNC(=O)Oc1cccc2c1OC(C)(C)O2,outcome,[2],inactive
same,outcome,[3],inactive
same,outcome,[4],inactive
same,outcome,[5],inactive
same,outcome,[10],inactive
same,outcome,[6],inactive
CCCOc1nn(C(=O)NS(=O)(=O)c2ccccc2C(=O)OC)c(=O)n1C,outcome,[1],inactive
same,outcome,[2],inactive
same,outcome,[9],inactive
same,outcome,[3],inactive
same,outcome,[4],inactive
same,outcome,[5],inactive
same,outcome,[10],inactive
same,outcome,[6],inactive
COP(=O)(OC)SCn1c(=O)oc2cc(Cl)cnc21,outcome,[1],inactive
same,outcome,[2],inactive
same,outcome,[9],inactive
same,outcome,[3],inactive
same,outcome,[4],inactive
same,AC50,[5],50 µM (active)
same,outcome,[10],inactive
same,outcome,[6],inactive
Cc1cc(C2CC2)nc(Nc2ccccc2)n1,outcome,[1],inactive
same,outcome,[2],inactive
same,outcome,[8],inactive
same,outcome,[3],inactive
same,outcome,[4],inactive
same,AC50,[5],67.7 µM (active)
same,outcome,[10],inactive
same,outcome,[6],inactive
CC(=NC#N)N(C)Cc1ccc(Cl)nc1,outcome,[2],inactive
same,outcome,[8],inactive
same,outcome,[9],inactive
same,outcome,[3],inactive
same,outcome,[4],inactive
same,outcome,[5],inactive
same,outcome,[10],inactive
same,outcome,[6],inactive
FC(F)C(F)(F)OCC(Cn1cncn1)c1ccc(Cl)cc1Cl (stereo not given),AC50,[2],66.9 µM (active)
same,outcome,[8],inactive
same,outcome,[9],inactive
same,AC50,[3],90.4 µM (active)
same,outcome,[4],inactive
same,AC50,[5],19.7 µM (active)
same,AC50,[10],12 µM (active)
same,outcome,[6],inactive
CC1(C(=O)Nc2ccc(O)c(Cl)c2Cl)CCCCC1,outcome,[2],inactive
same,outcome,[8],inactive
same,outcome,[9],inactive
same,outcome,[3],inactive
same,outcome,[4],inactive
same,outcome,[5],inactive
same,outcome,[10],inactive
same,outcome,[6],inactive

# Source: PubChem BioAssay (EPA / NIEHS)
